This is part of a sample that, as a whole, favours compounds with a hit. Of some 83,000 tested, about 20% had one in any assay.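 96-well plates, one dose, 48 hours. Percent growth reported; active if below 10.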 Calls of active or inactive are those of the source.
Key:
Assay in all cases: NCI-60 one-dose screen, 48 h (100 = growth as untreated, 0 = no growth, -100 = all killed)
Details in all cases: 10 µM unless noted
DU-145 prostate = tested on: DU-145 prostate
K-562 leukemia = tested on: K-562 leukemia
MALME-3M melanoma = tested on: MALME-3M melanoma
MDA-MB-231 breast = tested on: MDA-MB-231 breast
RXF 393 renal = tested on: RXF 393 renal
SF-268 CNS = tested on: SF-268 CNS
SF-295 CNS = tested on: SF-295 CNS
SF-539 CNS = tested on: SF-539 CNS
UACC-257 melanoma = tested on: UACC-257 melanoma
M14 melanoma = tested on: M14 melanoma
HCT-15 colon = tested on: HCT-15 colon
HT29 colon = tested on: HT29 colon
SNB-75 CNS = tested on: SNB-75 CNS
SNB-19 CNS = tested on: SNB-19 CNS
U251 CNS = tested on: U251 CNS
PC-3 prostate = tested on: PC-3 prostate
SK-MEL-5 melanoma = tested on: SK-MEL-5 melanoma
UACC-62 melanoma = tested on: UACC-62 melanoma
LOX IMVI melanoma = tested on: LOX IMVI melanoma
SK-MEL-28 melanoma = tested on: SK-MEL-28 melanoma

Measured: growth

O=C1/C(=C\c2ccccn2)c2ccccc2N1c1c(Cl)cccc1Cl
inactive: MALME-3M melanoma 67.3% | MDA-MB-231 breast 15.7% | SF-295 CNS 12.3% | UACC-257 melanoma 59.3% | HCT-15 colon 12.6% | HT29 colon 10.8% | SNB-19 CNS 34.8% | PC-3 prostate 31.4% | SK-MEL-5 melanoma 23.7% | UACC-62 melanoma 24.9% | SK-MEL-28 melanoma 14.6%
active: DU-145 prostate -0.0912% | K-562 leukemia 9.42% | RXF 393 renal -35.2% | SF-268 CNS 7.81% | SF-539 CNS 1.27% | M14 melanoma -43.6% | SNB-75 CNS -28.2% | U251 CNS -2.48% | LOX IMVI melanoma -89.2%

C=C1C(=O)O[C@H]2[C@H]1CC/C(CNC(=O)c1c[nH]c3ccc(F)cc13)=C\CC[C@@]1(C)O[C@@H]21
active: DU-145 prostate -58.5% | K-562 leukemia -19.3% | MALME-3M melanoma -2.58% | RXF 393 renal -84.9% | SF-539 CNS -42.6% | UACC-257 melanoma -68.4% | M14 melanoma -26.1% | HCT-15 colon -69.6% | HT29 colon -59.5% | UACC-62 melanoma -37.3% | LOX IMVI melanoma -88.4% | SK-MEL-28 melanoma -24.3%
inactive: MDA-MB-231 breast 11.7% | SF-268 CNS 42.8% | SF-295 CNS 67.7% | SNB-75 CNS 45% | SNB-19 CNS 61.3% | U251 CNS 31.7% | PC-3 prostate 31.8% | SK-MEL-5 melanoma 61.4%

N#CC1=C(N)Oc2ccc3ccccc3c2C1c1ccc([N+](=O)[O-])cc1 (stereo not given)
inactive: DU-145 prostate 104% | K-562 leukemia 77.7% | MALME-3M melanoma 51.4% | MDA-MB-231 breast 57.8% | RXF 393 renal 94.7% | SF-268 CNS 80.5% | SF-295 CNS 84.6% | SF-539 CNS 85.7% | UACC-257 melanoma 89.3% | M14 melanoma 89.7% | HCT-15 colon 87.6% | HT29 colon 105% | SNB-75 CNS 61.7% | SNB-19 CNS 86.8% | U251 CNS 94.2% | PC-3 prostate 69.8% | SK-MEL-5 melanoma 86.2% | UACC-62 melanoma 77.3% | LOX IMVI melanoma 74.6% | SK-MEL-28 melanoma 99.1%

CC1=C(C(=O)Nc2ccccc2)C(c2ccc3c(c2)OCO3)NC(=S)N1 (stereo not given)
inactive: DU-145 prostate 111% | K-562 leukemia 118% | MALME-3M melanoma 100% | MDA-MB-231 breast 106% | RXF 393 renal 129% | SF-268 CNS 106% | SF-295 CNS 105% | SF-539 CNS 102% | UACC-257 melanoma 107% | M14 melanoma 93% | HCT-15 colon 101% | HT29 colon 109% | SNB-75 CNS 107% | SNB-19 CNS 96.2% | U251 CNS 104% | PC-3 prostate 95.3% | SK-MEL-5 melanoma 102% | UACC-62 melanoma 97.5% | LOX IMVI melanoma 96.2% | SK-MEL-28 melanoma 112%

COc1ccc2c(c1)/C(=N/c1n[nH]c(=S)s1)C(=O)N2
inactive: DU-145 prostate 107% | K-562 leukemia 82.9% | MALME-3M melanoma 104% | MDA-MB-231 breast 87.8% | RXF 393 renal 113% | SF-268 CNS 98.8% | SF-295 CNS 106% | SF-539 CNS 87.4% | UACC-257 melanoma 96.5% | M14 melanoma 103% | HCT-15 colon 104% | HT29 colon 105% | SNB-75 CNS 75.4% | SNB-19 CNS 99.1% | U251 CNS 93.8% | PC-3 prostate 91.2% | SK-MEL-5 melanoma 91.2% | UACC-62 melanoma 94.8% | LOX IMVI melanoma 95.8% | SK-MEL-28 melanoma 107%

CC(=O)c1sc2sc(C(C)=O)c(C)c2c1C
inactive: DU-145 prostate 111% | K-562 leukemia 95.5% | MALME-3M melanoma 126% | MDA-MB-231 breast 101% | RXF 393 renal 93% | SF-268 CNS 97.1% | SF-295 CNS 105% | SF-539 CNS 85.1% | UACC-257 melanoma 81.3% | M14 melanoma 107% | HCT-15 colon 105% | HT29 colon 79.4% | SNB-75 CNS 90.6% | SNB-19 CNS 105% | U251 CNS 93.9% | PC-3 prostate 77.7% | SK-MEL-5 melanoma 98.2% | UACC-62 melanoma 75% | LOX IMVI melanoma 95.6% | SK-MEL-28 melanoma 100%

CC1(C)CC[C@]2(C(=O)N[C@H](CO)Cc3ccccc3)CC[C@]3(C)C(=CC[C@@H]4[C@@]5(C)CCCNC(C)(C)[C@@H]5CC[C@]43C)[C@@H]2C1
inactive: DU-145 prostate 93.7% | MALME-3M melanoma 106% | MDA-MB-231 breast 70.1% | RXF 393 renal 78.4% | SF-268 CNS 85.7% | SF-295 CNS 102% | SF-539 CNS 90.4% | UACC-257 melanoma 106% | M14 melanoma 71.4% | HCT-15 colon 60.5% | HT29 colon 10.6% | SNB-75 CNS 87.1% | SNB-19 CNS 84.8% | U251 CNS 68.9% | PC-3 prostate 25.7% | SK-MEL-5 melanoma 90.7% | UACC-62 melanoma 78.5% | LOX IMVI melanoma 69.6% | SK-MEL-28 melanoma 106%
active: K-562 leukemia 1.94%

From PubChem BioAssay (NCI)
